For assay [1], the target named is Phospholipid hydroperoxide glutathione peroxidase GPX4 (Homo sapiens) (UniProt P36969). Kind of assay: Primary qHTS Assay for Inhibitors of Recombinant Selenoprotein Glutathione Peroxidase 4 (GPX4) (AID 1845192). Note: nearly all actives have a fitted effect of over 65% in size. Note: potency is the fitted concentration of half-maximal effect. An outline of the steps: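 qHTS, GR-coupled: GPX4 200 nM + cpd 30 min RT → GSH 1 mM, NADPH 0.5 mM, GR 100 nM → CHP 0.5 mM start; fluor 340/450 at t0 and t15 min; no-enzyme wells as control.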

In assay [2] the target is Glutathione peroxidase 1 (Homo sapiens) (UniProt P07203). Nature of the assay: Primary qHTS Assay for Inhibitors of Recombinant Selenoprotein Glutathione Peroxidase 1 (GPX1) (AID 1845191). For activity, negative = inhibition: % is set by controls: 0 for no effect and ±100 for the full control effect. Note: nearly all actives have a fitted effect of over 65% in size. Note: potency is the fitted concentration of half-maximal effect. An outline of the steps: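 GPX1 10 nM, GR 100 nM, GSH 1 mM, NADPH 0.5 mM, CHP 0.5 mM (final). 30-min cpd preincubation, RT. Ex340/Em450 read t=0, t=15 min.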
(qHTS replaces the single test concentration by a dilution series.)

The target of assay [3] is Cytochrome P450 3A4 (Homo sapiens) (UniProt P08684). Kind of assay: qHTS Assay for Inhibitors and Substrates of Cytochrome P450 3A4 (AID 884). Note: nearly all actives have a fitted effect of over 50% in size. Note: potency is the fitted concentration of half-maximal effect. An outline of the steps:
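Luminescent readout of luciferin produced by CYP3A4 (20 nM) dealkylation of Luciferin-PPXE, 25 uM (its KM). NADPH-driven reaction ran 60 min at RT after 10 min compound preincubation; data scaled to 57 uM ketoconazole as 100% inhibition.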

Assay [4] concerns the target Luciferin 4-monooxygenase (Photinus pyralis) (UniProt P08659). Kind of assay: Biochemical firefly luciferase enzyme assay for NPC (AID 624030).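 Note: purified P. pyralis luciferase at 10 nM with luciferin and ATP substrate; 0% = DMSO and -100% = full luciferase inhibition by PTC124 control; nearly all actives have a fitted effect of over 70% in size.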 An outline of the steps: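 Counter-screen for direct inhibition of the luciferase enzyme by approved-drug library compounds, run at 10 nM enzyme in 50 mM Tris acetate (final). Luminescence was read within 5 min of enzyme-buffer addition and normalized to PTC124 versus DMSO (0%).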

The nature of assay [5]: qHTS profiling for inhibitors of Plasmodium falciparum proliferation (AID 504749).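 For activity, negative = inhibition: 0% = DMSO vehicle and full inhibition = artemisinin control.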 For all read-outs here: nearly all actives have a fitted effect of over 60% in size. Note: potency is the fitted concentration of half-maximal effect. The note with it: P. falciparum in erythrocytes, SYBR Green DNA, 72 h; for activity, negative = inhibition: at 28.7 µM (top of the series). An outline of the steps:
(§1)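 Fluorescence of SYBR Green-bound parasite DNA, read at 485/535 nm, served as the growth measure. Infected erythrocytes were cultured with compound 72 h; artemisinin (0.29 uM) and DMSO wells defined the normalization range.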

The test system of assay [6] is AA1029. The description is as above. The conditions noted are these: P. falciparum in erythrocytes, SYBR Green DNA, 72 h; series mostly up to 28.7 µM. An outline of the steps:
as §1

For assay [7], the system named is ATS189. Described as above. The conditions noted are these: P. falciparum in erythrocytes, SYBR Green DNA, 72 h; series mostly up to 28.7 µM. An outline of the steps:
as §1

Assay [8] has as its system ATS95. The description is as above. The conditions noted are these: P. falciparum in erythrocytes, SYBR Green DNA, 72 h; series mostly up to 28.7 µM. An outline of the steps:
as §1

Assay [9] relates to CP192. The assay is described as above. The conditions noted are these: P. falciparum in erythrocytes, SYBR Green DNA, 72 h; series mostly up to 28.7 µM. An outline of the steps: as §1
Assay [10] relates to CP238. The assay is described as above. The conditions noted are these: P. falciparum in erythrocytes, SYBR Green DNA, 72 h; series mostly up to 28.7 µM. An outline of the steps: as §1
Assay [11] concerns CP286. The description is as above. The note with it: P. falciparum in erythrocytes, SYBR Green DNA, 72 h; series mostly up to 28.7 µM. An outline of the steps:
as §1

Assay [12] has as its system CP291. The description is as above. The note with it: P. falciparum in erythrocytes, SYBR Green DNA, 72 h; series mostly up to 28.7 µM. An outline of the steps: as §1
The subject of assay [13] is DFO2036. The description is as above. The note with it: P. falciparum in erythrocytes, SYBR Green DNA, 72 h; series mostly up to 28.7 µM. An outline of the steps:
as §1

For assay [14], the system named is GB4. The assay is described as above. The conditions noted are these: P. falciparum in erythrocytes, SYBR Green DNA, 72 h; series mostly up to 28.7 µM. An outline of the steps: as §1
The nature of assay [15]: qHTS assay for small molecule antagonists of retinoid X receptor alpha signaling (AID 588546).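 Note: cells stimulated with 9-cis-retinoic acid as agonist; % is set by controls: 0 for no effect and ±100 for the full control effect.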 The conditions noted are these: HEK293T RXRa-UAS-bla, beta-lactamase ratio, antagonist mode; measured here: W530 green channel, cytotoxicity proxy. An outline of the steps: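 Beta-lactamase reporter inhibition, read as CCF4 fluorescence ratio (ex 405, em 460/530 nm) after 2 h at RT. HEK293T UAS-bla cells, 2500/well, were stimulated with 9-cis-RA at 500 or 100 nM final alongside test compound for 18 h at 37 C.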

The nature of assay [16]: qHTS assay for environmental chemicals that activate the Aryl hydrocarbon Receptor (AhR) signaling pathway (AID 651777). Note: % of control where 0% means no effect; nearly all actives have a fitted effect of over 15% in size. The note with it: 1A2-DRE human hepatoma cells, luciferase, 24 h; activation: stronger effect = higher value. An outline of the steps: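 Concentration–response screening used 1,200 1A2-DRE cells per well, 24 hr compound exposure (37 C, 5% CO2), and One-Glo luminescence as the AhR-driven CYP1A2 reporter signal.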

Assay [17] concerns the target Peroxisome proliferator-activated receptor alpha (Homo sapiens) (UniProt Q07869). Kind of assay: qHTS assay for small molecule agonists of the peroxisome proliferator-activated receptor alpha (PPARalpha) signaling pathway (AID 651778). Note: % of control where 0% means no effect. The conditions noted are these: PathHunter PPARalpha complementation, chemiluminescence, 6 h; max response: stronger effect = higher value. An outline of the steps: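 Cells plated at 2,000/well and held overnight at 37 C, 5% CO2, then compound added by pin tool for 6 hr; after PathHunter detection reagent and 60 min at room temperature, chemiluminescence from enzyme complementation was read.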

Assay [18] is described as follows: qHTS assay for small molecule agonists of the antioxidant response element (ARE) signaling pathway measured by Nrf2-dependant transcriptional activity (AID 720636; active = well fitted curve in the direction sought with a large enough effect in the repeat runs; an effect the other way counts as inactive or inconclusive; note: % of control where 0% means no effect). An outline of the steps: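 Attachment 6 hr at 37 C, then compound versus DMSO vehicle for 16 hr in ARE-luc HepG2 cells (1% dialyzed FBS); luminescence recorded 30 min after ONE-Glo addition at room temperature.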

Assay [19] can be described thus: qHTS assay for cell viability of HEK293 cells (AID 743288). Note: % is set by controls: 0 for no effect and ±100 for the full control effect; nearly all actives have a fitted effect of over 50% in size. The note with it: ATP luminescence (CellTiter-Glo), 18 h; max response: stronger effect = lower value. An outline of the steps:
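Steps: plate 2,000 parental HEK293 cells per well; incubate ≥5 h, 37 C; add compounds in DMSO; incubate 18 h, 37 C; add CellTiter-Glo; wait 30 min at room temperature; read luminescence.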

Values joined by “and” are separate entries in the source; they are usually repeats but may differ in a detail not shown here. Identical values can stand only once. Records with an inconclusive call do not appear. Active and inactive are the calls of the source. Unless noted, calls come from the whole dose curve; as a rule, active = well fitted curve in the direction sought with a large enough effect; inconclusive = small, poorly fitted or top-dose-only effect, or another doubt; inactive = no such curve, though single readings can be large; an effect the other way counts as inactive or inconclusive. Square brackets hold non-standard residues; d marks the D form. Peptide text beside a SMILES is read from it. pGlu = O=C1CC[C@@H](C(=O)O)N1

Chain of Cytochrome P450 3A4 (Homo sapiens) (P08684 whole entry, looked up): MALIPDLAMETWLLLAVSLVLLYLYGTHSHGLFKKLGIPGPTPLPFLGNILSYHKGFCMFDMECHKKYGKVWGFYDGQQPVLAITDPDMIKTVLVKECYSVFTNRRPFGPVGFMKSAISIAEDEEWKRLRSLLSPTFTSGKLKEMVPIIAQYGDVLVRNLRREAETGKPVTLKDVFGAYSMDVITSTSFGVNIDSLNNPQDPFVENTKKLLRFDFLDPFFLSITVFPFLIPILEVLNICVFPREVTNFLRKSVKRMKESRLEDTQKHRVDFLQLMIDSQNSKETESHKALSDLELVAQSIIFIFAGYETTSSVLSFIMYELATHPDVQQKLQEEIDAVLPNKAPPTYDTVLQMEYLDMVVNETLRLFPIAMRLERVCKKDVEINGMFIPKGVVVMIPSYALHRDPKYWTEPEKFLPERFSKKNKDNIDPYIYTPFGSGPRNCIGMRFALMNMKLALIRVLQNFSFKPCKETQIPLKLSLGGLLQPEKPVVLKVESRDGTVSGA
Chain of Glutathione peroxidase 1 (Homo sapiens) (P07203 whole entry, looked up): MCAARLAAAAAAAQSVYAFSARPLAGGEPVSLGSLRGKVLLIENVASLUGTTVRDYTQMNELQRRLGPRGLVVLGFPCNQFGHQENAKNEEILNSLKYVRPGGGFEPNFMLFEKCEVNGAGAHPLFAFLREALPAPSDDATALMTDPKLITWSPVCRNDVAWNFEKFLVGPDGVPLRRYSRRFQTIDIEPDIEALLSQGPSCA
Chain of Luciferin 4-monooxygenase (Photinus pyralis) (P08659 whole entry, looked up): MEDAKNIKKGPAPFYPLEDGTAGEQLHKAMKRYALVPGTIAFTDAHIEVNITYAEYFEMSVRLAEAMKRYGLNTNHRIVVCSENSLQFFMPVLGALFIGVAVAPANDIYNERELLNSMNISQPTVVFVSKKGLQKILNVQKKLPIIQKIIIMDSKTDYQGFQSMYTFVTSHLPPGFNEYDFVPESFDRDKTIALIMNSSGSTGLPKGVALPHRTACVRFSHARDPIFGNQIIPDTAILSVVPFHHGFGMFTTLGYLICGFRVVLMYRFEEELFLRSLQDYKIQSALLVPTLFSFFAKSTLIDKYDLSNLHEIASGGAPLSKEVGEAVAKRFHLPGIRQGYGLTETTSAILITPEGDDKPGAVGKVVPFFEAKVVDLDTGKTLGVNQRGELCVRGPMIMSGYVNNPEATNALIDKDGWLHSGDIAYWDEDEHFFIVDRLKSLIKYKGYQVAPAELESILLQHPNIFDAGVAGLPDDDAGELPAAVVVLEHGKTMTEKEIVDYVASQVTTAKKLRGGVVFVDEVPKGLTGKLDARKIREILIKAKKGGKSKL
Chain of Peroxisome proliferator-activated receptor alpha (Homo sapiens) (Q07869 whole entry, looked up): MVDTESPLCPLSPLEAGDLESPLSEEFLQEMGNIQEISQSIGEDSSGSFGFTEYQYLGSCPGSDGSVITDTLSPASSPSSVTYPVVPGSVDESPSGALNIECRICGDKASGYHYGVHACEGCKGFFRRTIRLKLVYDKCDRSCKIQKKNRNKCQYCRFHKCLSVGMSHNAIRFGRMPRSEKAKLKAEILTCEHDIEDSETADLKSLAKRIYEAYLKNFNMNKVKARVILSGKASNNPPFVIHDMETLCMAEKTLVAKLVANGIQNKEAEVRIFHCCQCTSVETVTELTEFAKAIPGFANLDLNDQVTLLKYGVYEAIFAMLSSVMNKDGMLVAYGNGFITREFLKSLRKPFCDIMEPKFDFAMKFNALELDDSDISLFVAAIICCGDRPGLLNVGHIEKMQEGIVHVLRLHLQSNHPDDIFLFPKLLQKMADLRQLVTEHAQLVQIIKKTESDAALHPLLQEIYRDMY
Chain of Phospholipid hydroperoxide glutathione peroxidase GPX4 (Homo sapiens) (P36969 whole entry, looked up): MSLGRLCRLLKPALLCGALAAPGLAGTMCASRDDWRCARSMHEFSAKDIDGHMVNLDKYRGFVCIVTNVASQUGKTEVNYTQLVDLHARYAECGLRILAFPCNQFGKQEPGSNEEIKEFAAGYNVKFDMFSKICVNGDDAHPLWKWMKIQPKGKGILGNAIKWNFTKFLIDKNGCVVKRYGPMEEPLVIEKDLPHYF

Take `CCCCCCCCCC(=O)OCCN1CCN(CC/C=C2/c3ccccc3Sc3ccc(Cl)cc32)CC1`: the Potency in assay [1] was 2.24 µM (active).
As to `COc1cc(/C=C/C(=O)N2CCC=CC2=O)cc(OC)c1OC`, the Potency entry in assay [2] was “inactive”.
For `O=c1cc(-c2cccc(O)c2)oc2c(O)c(O)ccc12`, the Potency in assay [3] was 15.8 µM (active). Further, the Potency result in assay [2] is “inactive”.
`CO/N=C(/C(=O)N[C@@H]1C(=O)N2C(C(=O)OC(C)OC(C)=O)=C(COC(N)=O)CS[C@H]12)c1ccco1` (some centres not stated): the Potency result in [4] is “inactive”. For the same compound, the Potency in [2] was 20.2 µM (active).
In the case of `CCCCCCCCCCCCC[N+](C)(C)Cc1ccccc1`, the Potency result in assay [3], in [2] and in assay [1] was “inactive” in each case.
For the compound `CO[C@@H]1[C@@H](OC2OC(C)C(OC3CC(C)(O)C(OC(=O)CC(C)C)C(C)O3)C(N(C)C)C2O)[C@@H](CC=O)C[C@@H](C)C(=O)/C=C\C2O[C@H]2C[C@@H](C)OC(=O)C[C@H]1OC(C)=O` (some centres not stated), the Potency entry in [4], in assay [2] and in assay [9] was “inactive” throughout. Moreover, the Potency in assay [5] (parasite line A) was 11.2 µM (active); in [5] (parasite line B), 10 µM (active); in [6], 5.01 µM (active); in [7] it was 11.2 µM (active); in assay [8] it was 11.2 µM (active); in assay [10] it was 10 µM (active). Further, the Potency in [11] is 4.47 µM (active); in assay [12], 6.75 µM (active); in assay [13], 10 µM (active); in [14] it was 13.5 µM (active).
On to `CC(C)CC(NC(=O)CNC(=O)C(Cc1ccc(O)cc1)NC(=O)C(CO)NC(=O)C(Cc1c[nH]c2ccccc12)NC(=O)C(Cc1cnc[nH]1)NC(=O)C1CCC(=O)N1)C(=O)NC(CCCN=C(N)N)C(=O)N1CCCC1C(=O)NCC(N)=O` (configuration not stated), for which the Potency result in assay [4], in [2] and in assay [1] was “inactive” each time.
For `Nc1nc(-c2ccc(Cl)c(Cl)c2)c(-c2ccncc2)s1`, in assay [3], the Potency is 0.794 µM (active). The Potency entry in [2] is “inactive”.
For `NCCC[C@H](NC(=O)[C@@H]1CCCN1C(=O)[C@@H]1CSSC[C@H](N)C(=O)N[C@@H](Cc2ccc(O)cc2)C(=O)N[C@@H](Cc2ccccc2)C(=O)N[C@@H](CCC(N)=O)C(=O)N[C@@H](CC(N)=O)C(=O)N1)C(=O)NCC(N)=O`, the Potency in [1] is 25.1 µM (active).
On the same count and under the same terms, the result for `C[N+]1(C)C2CC[C@H]1CC(OC(=O)C(O)c1ccccc1)C2` (some centres not stated) reads “inactive”; that for `COc1cc(N)cn[n+]1-c1ccccc1`, “inactive”; that for `CN1N=C2CCN(C(=O)[C@H](COCc3ccccc3)NC(=O)C(C)(C)N)C[C@]2(Cc2ccccc2)C1=O`, “inactive”.
Take `CCNC(=O)[C@H]1CCCN1C(=O)[C@H](CCCN=C(N)N)NC(=O)[C@H](CC(C)C)NC(=O)[C@H](CC(C)C)NC(=O)[C@@H](Cc1ccc(O)cc1)NC(=O)[C@H](CO)NC(=O)[C@@H](Cc1c[nH]c2ccccc12)NC(=O)[C@H](Cc1cnc[nH]1)NC(=O)[C@@H]1CCC(=O)N1` ([pGlu]H[dW]S[dY]LLR[dP]-NHEt): the Potency entry in [4] and in [2] was “inactive” each time.
With `O=C1CCc2ccccc2O1`, the Potency result in assay [3], in [18] and in assay [2] was “inactive” in each case. Also, the max response in assay [15] was -3.35%; in [17], 0.979% (inactive); in [19] it was -0.285% (inactive). In addition, the activation in assay [16] was 0.95% (inactive).
Consider `C[C@H](CCC(=O)O)[C@H]1CC[C@H]2[C@@H]3CC[C@@H]4C[C@H](O)CC[C@]4(C)[C@@H]3C[C@H](O)[C@]12C`, for which the Potency entry in [1] was “inactive”.
Consider `CO/N=C(/C(=O)N[C@@H]1C(=O)N2C(C(=O)O)=CCS[C@H]12)c1csc(N)n1`, for which the Potency result in assay [4], in assay [6], in assay [7], in [8], in assay [9] and in [10] was “inactive” each time. For the same compound, the Potency result in assay [11], in [12], in assay [13] and in assay [14] was “inactive” throughout. For the same compound, the Potency in assay [2] was 10.1 µM (active). Further, the activity, negative = inhibition in assay [5] (parasite line A) is 1.12% (inactive); in assay [5] (parasite line B), 9.16% (inactive).
As to `Cn1nnnc1SCC1=C(C(=O)O)N2C(=O)[C@H](NC(=O)C(O)c3ccccc3)C2SC1` (some centres not stated), in assay [1], the Potency was 8.91 µM (active).
Take `NCCCC(N)C(=O)O` (configuration not stated): the Potency result in assay [4], in [2] and in assay [1] was “inactive” throughout.
Regarding `Cc1cccc(O)c1`, the max response in assay [15] was -8.57% and -4.8%; in assay [17], -4.41% (inactive) and -2.22% (inactive); in assay [19], -15.7% (inactive) and -2.81% (inactive). Further, the activation in assay [16] was 3.54% (inactive) and 0.802% (inactive). Further, the Potency result in assay [18], in [2] and in assay [1] was “inactive” in each case.
On to `Cc1cnc(C(=O)N[C@H]2CCCCC/C=C/[C@@H]3C[C@@]3(C(=O)NS(=O)(=O)C3CC3)NC(=O)[C@@H]3C[C@@H](Oc4nc5ccccc5c5ccccc45)CN3C2=O)cn1`, for which, in [1], the Potency is 3.98 µM (active).
The same measure, in the same setting: as for `C=CC1(C)CC(=O)C2(O)C(C)(O1)C(OC(C)=O)C(OC(=O)CCN(C)C)C1C(C)(C)CCC(O)C12C` (configuration not stated), the entry is “inactive”.

The record behind these values is PubChem BioAssay (NCATS).
